The nature of assay [1]: BSK_3C_Proliferation: Cell Proliferation Assessment in the BioMAP Diversity Plus: 3C Assay (AID 2283006).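 Note: potency may reflect either rise or fall in cell number versus DMSO.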 Conditions: primary human endothelial cells (HUVEC). The essentials: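 Proliferation as total protein: sulforhodamine B (0.1%) stain of TCA-fixed subconfluent human umbilical vein endothelial cells, absorbance 560 nm, 48 h after dosing. Activity fitted in both directions against DMSO baseline.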

Assay [2] in a line: BSK_LPS_SRB: Viability Assessment in the BioMAP Diversity Plus: LPS Assay (AID 2283079).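 Note: total protein by sulforhodamine B absorbance as a cytotoxicity measure; measured one day after compound addition; fitted in both directions against DMSO so loss or gain of signal counts.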 The following applies: primary human HUVEC with PBMC. The essentials:
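Co-culture of human umbilical vein endothelial cells and PBMC, read 24 h after dosing. Total protein by 0.1% SRB staining after 10% TCA fixation, absorbance at 560 nm; bidirectional fit against DMSO.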

Read-out in assay [3]: Tumor necrosis factor (Homo sapiens) (UniProt P01375)
Description: BSK_LPS_TNFa: BioMAP Diversity Plus: LPS Assay for Tumour Necrosis Factor alpha (TNFa) Biomarker Activity (AID 2283085).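 For AC50: TNFa protein level quantified by ELISA in the co-culture.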 The following applies: primary human HUVEC with PBMC; actives raise or lower the signal. A digest of the protocol: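 TNFa was quantified by ELISA in LPS-activated co-cultures of human endothelial cells and PBMC, 24 h post-dosing. Both increases and decreases versus DMSO were fitted.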

Read-out in assay [4]: Vascular cell adhesion molecule 1 (VCAM1), VCAM1 (gene 7412)
Briefly: BSK_LPS_VCAM1: BioMAP Diversity Plus: LPS Assay for Vascular cell adhesion molecule 1 (VCAM1) Biomarker Activity (AID 2283086). The following applies: primary human HUVEC with PBMC; actives raise or lower the signal. The essentials: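 VCAM-1 quantified by ELISA in an LPS-activated co-culture of human endothelial cells and peripheral blood mononuclear cells, read 24 h post-treatment. Fitted in both directions versus DMSO; parallel SRB staining flags overt cytotoxicity.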

Read-out in assay [5]: Monocyte Chemoattractant Protein-1 (MCP1), CCL2 (gene 6347)
Description: BSK_SAg_MCP1: BioMAP Diversity Plus: SAg Assay for Monocyte Chemoattractant Protein-1 (MCP1) Biomarker Activity (AID 2283090). The following applies: primary human HUVEC with PBMC; actives raise or lower the signal. The essentials: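 Values derive from bidirectional fitting of ELISA-measured MCP1 against DMSO controls. Readings were taken 24 h after dosing human vascular endothelial cells co-cultured with peripheral blood mononuclear cells under superantigen stimulation.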

Read-out in assay [6]: E-selectin (Homo sapiens) (UniProt P16581)
Briefly: BSK_SAg_Eselectin: BioMAP Diversity Plus: SAg Assay for Eselectin Biomarker Activity (AID 2283091). The following applies: primary human HUVEC with PBMC; actives raise or lower the signal. A digest of the protocol:
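Human umbilical vein endothelial cells co-cultured with peripheral blood mononuclear cells, SAg system. E-selectin is measured by ELISA 24 h after dosing and fitted bidirectionally against DMSO. Cytotoxicity is checked by SRB staining of parallel cultures.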

Read-out in assay [7]: Monokine induced gamma interferon (MIG), CXCL9 (gene 4283)
Description: BSK_SAg_MIG: BioMAP Diversity Plus: SAg Assay for Monokine induced gamma interferon (MIG) Biomarker Activity (AID 2283092). The following applies: primary human HUVEC with PBMC; actives raise or lower the signal. The essentials:
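Measures CXCL9 protein by ELISA in a human vascular primary-cell co-culture (umbilical vein endothelium with PBMC) 24 h after chemical addition. Activity is scored up or down from the DMSO control.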

Read-out in assay [8]: Interleukin-8 (IL8), CXCL8 (gene 3576)
Description: BSK_SAg_IL8: BioMAP Diversity Plus: SAg Assay for Interleukin-8 (IL8) Biomarker Activity (AID 2283094). The following applies: primary human HUVEC with PBMC; actives raise or lower the signal. A digest of the protocol:
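ELISA readout of IL-8 from a superantigen-activated endothelial/PBMC primary human co-culture, taken 24 h post-dosing and fitted in both directions against DMSO; parallel SRB total-protein staining flags overt cytotoxicity.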

Assay [9] is described as follows: BSK_SAg_Proliferation: Cell Proliferation Assessment in the BioMAP Diversity Plus: SAg Assay (AID 2283095).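 Note: relative cell number as total protein by SRB absorbance in sub-confluent culture.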 Conditions: primary human HUVEC with PBMC. A digest of the protocol:
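Relative cell number in the endothelial cell/PBMC co-culture was quantified at 96 h by SRB staining (0.1% SRB, 10% TCA fixation, read at 560 nm). Curves were fitted in both directions relative to DMSO baseline.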

A short description of assay [10]: BSK_SAg_SRB: Viability Assessment in the BioMAP Diversity Plus: SAg Assay (AID 2283096).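 Note: cells read one day after compound addition; hits may be either gain or loss of signal compared with DMSO.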 Conditions: primary human HUVEC with PBMC. A digest of the protocol:
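This overt-cytotoxicity endpoint quantifies protein in human endothelial/PBMC co-cultures at 24 h using SRB absorbance (560 nm) after trichloroacetic acid fixation. Values reflect signal change from the DMSO negative control, fitted bidirectionally.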

Read-out in assay [11]: Interferon-inducible T-cell alpha chemoattractant (ITAC), CXCL11 (gene 6373)
Briefly: BSK_hDFCGF_ITAC: BioMAP Diversity Plus: hDFCGF Assay for Interferon-inducible T-cell alpha chemoattractant (ITAC) Biomarker Activity (AID 2284251). The following applies: primary human foreskin fibroblasts. A digest of the protocol:
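Chemical dosing of primary human foreskin fibroblast cultures preceded ELISA measurement of I-TAC at 24 h. Response was analysed in the positive direction using DMSO as baseline, while parallel SRB staining measured cytotoxicity.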

Read-out in assay [12]: Intercellular Adhesion Molecule 1 (ICAM1), ICAM1 (gene 3383)
Description: BSK_BE3C_ICAM1: BioMAP Diversity Plus: BE3C Assay for Intercellular Adhesion Molecule 1 (ICAM1) Biomarker Activity (AID 2284278).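 For outcome: cell-surface ICAM-1 protein level quantified by ELISA.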 Conditions: primary human bronchial epithelial cells. The essentials: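 ICAM-1 quantified by ELISA and fitted against DMSO baseline, 24 h post-dosing in BE3C cultures of primary human lung bronchial epithelial cells. Cytotoxicity checked in parallel cultures by total protein SRB staining.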

Read-out in assay [13]: Epidermal growth factor receptor (EGFR), EGFR (gene 1956)
Description: BSK_BE3C_EGFR: BioMAP Diversity Plus: BE3C Assay for Epidermal growth factor receptor (EGFR) Biomarker Activity (AID 2284281). The following applies: primary human bronchial epithelial cells. A digest of the protocol: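 Measured 24 h after dosing in primary human bronchial epithelial cultures, EGFR was read by ELISA; gain of signal over DMSO control defined activity.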

Read-out in assay [14]: KRT18 (gene 3875)
Briefly: BSK_BE3C_Keratin818: BioMAP Diversity Plus: BE3C Assay for Keratin 818 Biomarker Activity (AID 2284282). Conditions: primary human bronchial epithelial cells. The essentials:
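ELISA readout of Keratin 8/18 in human primary bronchial epithelial cultures after 24 h chemical exposure, DMSO baseline. Parallel SRB staining (0.1%, TCA-fixed, 560 nm) served as cytotoxicity check.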

Read-out in assay [15]: Matrix Metallopeptidase 9 (MMP9), MMP9 (gene 4318)
Description: BSK_BE3C_MMP9: BioMAP Diversity Plus: BE3C Assay for Matrix Metallopeptidase 9 (MMP9) Biomarker Activity (AID 2284283). Conditions: primary human bronchial epithelial cells. The essentials: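 Human primary bronchial epithelial cells exposed 24 h to compound. MMP9 quantified by ELISA. SRB total-protein staining of parallel cultures assesses cytotoxicity. Positive-direction fit relative to DMSO.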

Read-out in assay [16]: TIMP metallopeptidase inhibitor 2 (TIMP2), TIMP2 (gene 7077)
Briefly: BSK_hDFCGF_TIMP2: BioMAP Diversity Plus: hDFCGF Assay for TIMP metallopeptidase inhibitor 2 (TIMP2) Biomarker Activity (AID 2284289). The following applies: primary human foreskin fibroblasts. A digest of the protocol: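 Primary human foreskin fibroblasts in the hDFCGF system, dosed for 24 h; TIMP-2 level measured by ELISA, fitted in the positive direction against DMSO; cytotoxicity checked in parallel by sulforhodamine B total protein staining.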

Read-out in assay [17]: Thrombomodulin, THBD (gene 7056)
Briefly: BSK_LPS_Thrombomodulin: BioMAP Diversity Plus: LPS Assay for Thrombomodulin Biomarker Activity (AID 2284296). Conditions: primary human HUVEC with PBMC. The essentials: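 Thrombomodulin on the surface of LPS-activated endothelial/PBMC co-cultures was quantified by ELISA at 24 hours post-dosing, with DMSO as baseline. Parallel SRB total-protein staining flagged overt cytotoxicity.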

The target in assay [18] is X-box-binding protein 1 (Homo sapiens) (UniProt P17861). Description: ATG_Xbp1_CIS: Attagene CIS-FACTORIAL HepG2 Assay for human X-box Binding Protein 1 (XBP1) (AID 2282972). The following applies: HepG2 XBP1 cis-element reporter, Attagene multiplex; actives raise or lower the signal. The essentials:
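Read-out: fluorescent reporter mRNA fragments resolved by capillary electrophoresis after RT-PCR. Human HepG2 liver cells carried transfected cis-promoter reporter units and were exposed to chemicals for 24 hours. Gain or loss of signal fitted relative to DMSO baseline.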

Assay [19] can be described thus: ATG_XTT_Cytotoxicity: Cytotoxicity Assessment in the Attagene TRANS-FACTORIAL HepG2 Assay (AID 2283584; active = hit-call score of the fitted dose curve at least 0.9, where 1 is the maximum). The essentials: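 HepG2 cells transiently transfected with GAL4-UAS multiple reporter units, dosed 24 h; cytotoxicity read by XTT as loss of signal versus DMSO baseline.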
Assay [20] deals with mouse Estrogen Receptor alpha (Era), Esr1 (gene 13982) (UniProt P19785). Briefly: NVS_NR_mERa: NovaScreen (NVS) Nuclear Receptor Binding Assay for mouse Estrogen Receptor alpha (Era) (AID 2283378; active = hit-call score of the fitted dose curve at least 0.9, where 1 is the maximum;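 note: hit means loss of bound radioligand signal relative to DMSO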). The essentials:
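Cell-free radioligand competitive displacement binding, read by filter-based scintillation counting 18 h after dosing. Primary screen run in duplicate at 25 uM, actives retested in concentration series; loss of signal versus DMSO.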

“And” between values parts separate entries of the source, which are not always exact repeats. Equal values may be shown once. Results filed as inconclusive are left out. More than one record can exist for a structure, and the calls need not agree. The source made the active and inactive calls. Rule for the calls, unless noted: active = hit-call score of the fitted dose curve at least 0.9, where 1 is the maximum; inactive = score below 0.9.

Chain of Tumor necrosis factor (Homo sapiens) (P01375 whole entry, looked up): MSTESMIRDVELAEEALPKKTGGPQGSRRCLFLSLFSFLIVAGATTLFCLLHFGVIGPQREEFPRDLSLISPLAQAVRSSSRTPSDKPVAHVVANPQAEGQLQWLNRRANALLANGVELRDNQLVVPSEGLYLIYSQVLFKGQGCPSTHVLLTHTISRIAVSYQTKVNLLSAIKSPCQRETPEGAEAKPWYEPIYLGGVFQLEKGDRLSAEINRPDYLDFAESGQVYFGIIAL
Chain of E-selectin (Homo sapiens) (P16581 whole entry, looked up): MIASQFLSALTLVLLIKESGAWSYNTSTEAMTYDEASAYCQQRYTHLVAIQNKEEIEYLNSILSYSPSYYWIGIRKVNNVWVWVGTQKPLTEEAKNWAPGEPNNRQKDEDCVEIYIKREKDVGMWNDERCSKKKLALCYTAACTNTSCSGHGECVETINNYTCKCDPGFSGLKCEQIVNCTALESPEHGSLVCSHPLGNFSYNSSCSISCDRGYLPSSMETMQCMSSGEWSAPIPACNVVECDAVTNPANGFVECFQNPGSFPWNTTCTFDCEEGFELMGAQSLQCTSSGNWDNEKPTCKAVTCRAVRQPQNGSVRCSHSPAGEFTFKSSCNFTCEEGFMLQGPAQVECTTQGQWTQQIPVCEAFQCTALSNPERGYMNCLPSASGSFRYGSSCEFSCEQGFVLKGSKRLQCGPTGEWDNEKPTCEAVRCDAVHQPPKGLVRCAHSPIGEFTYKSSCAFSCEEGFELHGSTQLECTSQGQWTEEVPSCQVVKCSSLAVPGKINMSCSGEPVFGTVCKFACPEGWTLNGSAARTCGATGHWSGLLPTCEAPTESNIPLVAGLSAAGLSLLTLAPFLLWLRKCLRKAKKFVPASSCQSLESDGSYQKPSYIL
Chain of X-box-binding protein 1 (Homo sapiens) (P17861 whole entry, looked up, the tested form may be a part): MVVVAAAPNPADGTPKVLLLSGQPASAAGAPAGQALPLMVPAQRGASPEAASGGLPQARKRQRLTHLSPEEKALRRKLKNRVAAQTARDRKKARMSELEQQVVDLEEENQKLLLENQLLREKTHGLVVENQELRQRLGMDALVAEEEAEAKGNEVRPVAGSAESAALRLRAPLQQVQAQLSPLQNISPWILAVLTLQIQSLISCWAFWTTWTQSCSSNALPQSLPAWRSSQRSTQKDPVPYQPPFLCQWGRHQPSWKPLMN
Chain of mouse Estrogen Receptor alpha (Era), Esr1 (gene 13982) (P19785 whole entry, looked up): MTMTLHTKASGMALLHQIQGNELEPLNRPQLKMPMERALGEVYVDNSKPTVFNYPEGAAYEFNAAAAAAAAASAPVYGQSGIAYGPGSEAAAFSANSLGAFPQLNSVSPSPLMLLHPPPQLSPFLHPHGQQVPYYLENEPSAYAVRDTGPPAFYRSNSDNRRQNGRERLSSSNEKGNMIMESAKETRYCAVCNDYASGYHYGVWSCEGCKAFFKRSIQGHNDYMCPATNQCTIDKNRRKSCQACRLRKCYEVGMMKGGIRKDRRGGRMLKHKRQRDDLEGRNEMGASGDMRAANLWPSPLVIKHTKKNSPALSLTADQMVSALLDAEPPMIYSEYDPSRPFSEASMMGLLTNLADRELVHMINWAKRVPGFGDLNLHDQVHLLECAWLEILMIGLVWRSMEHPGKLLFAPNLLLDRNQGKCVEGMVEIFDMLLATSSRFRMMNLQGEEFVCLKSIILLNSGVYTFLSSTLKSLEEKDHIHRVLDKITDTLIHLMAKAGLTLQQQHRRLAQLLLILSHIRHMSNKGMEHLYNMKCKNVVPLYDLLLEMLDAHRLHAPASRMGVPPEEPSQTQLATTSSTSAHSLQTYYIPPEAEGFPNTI

`O=[N+]([O-])c1cc(S(=O)(=O)Nc2ccccc2)ccc1Nc1ccccc1`: the concentration at half-maximal activity (AC50) is 30.6 µM (active) and 30.9 µM (active) in [1]; 31.1 µM (active) and 28.7 µM (active) in assay [2]; 5.14 µM (active) and 5.08 µM (active) in assay [3]; 13.6 µM (active) and 12.6 µM (active) in [4]; 28.5 µM (active) and 28.6 µM (active) in assay [5]; 12.1 µM (active) and 19.5 µM (active) in [6]. Further, the AC50 in assay [7] is 34.1 µM (active) and 35.3 µM (active); in assay [8] it was 20 µM (active) and 14.4 µM (active); in [9] it was 15 µM (active) and 25.7 µM (active); in assay [10], 29.3 µM (active) and 31.8 µM (active); in [11], 27.4 µM (active) and 24 µM (active); in assay [12], 29.2 µM (active) and 37 µM (active). Besides, the AC50 in assay [13] was 20 µM (active) and 19.6 µM (active); in [14], 32 µM (active); in [15], 33.4 µM (active) and 20 µM (active); in [16], 29.8 µM (active) and 30.3 µM (active); in assay [17], 20 µM (active) and 28.1 µM (active). The outcome in [14] was inactive.

In the case of `OC(C(F)(F)F)(C(F)(F)F)C(O)(C(F)(F)F)C(F)(F)F`, the AC50 in [1] is 22.1 µM (active) and 21.6 µM (active); in assay [2] it was 30.3 µM (active) and 24.3 µM (active); in assay [4], 21.9 µM (active) and 28.8 µM (active); in assay [5] it was 43.3 µM (active) and 40.8 µM (active); in assay [6] it was 23.3 µM (active) and 22.9 µM (active); in assay [7], 50.6 µM (active) and 49.6 µM (active). For the same molecule, the AC50 in [8] is 30 µM (active) and 21.4 µM (active); in [9], 22.9 µM (active) and 36.4 µM (active); in assay [10], 26.9 µM (active) and 26.8 µM (active); in assay [11], 21.2 µM (active) and 20.9 µM (active); in assay [12], 44.7 µM (active); in assay [13], 22.7 µM (active). The AC50 in assay [15] is 30 µM (active); in assay [16], 6.98 µM (active) and 8.04 µM (active). Besides, the result in assay [3], in assay [12], in [13], in assay [14] and in assay [17] was inactive.

Turning to `O=C(O)/C=C/C(=O)O`, the outcome in [18] and in [19] was inactive.

On to `CC(C)CC(=O)CC(C)C`, for which the call in [18] and in assay [19] was inactive.

Regarding `Nc1nc(N)c2nc(-c3ccccc3)c(N)nc2n1`, in [20], the call was inactive.

Regarding `COc1ccccc1Oc1c(NS(=O)(=O)c2ccc(C(C)(C)C)cc2)nc(-c2ncccn2)nc1OCCO`, the AC50 in assay [1] was 28.2 µM (active) and 13.9 µM (active); in assay [9] it was 6.88 µM (active) and 8.61 µM (active). The outcome in [2], in assay [3], in assay [4], in [5], in [6] and in [7] was inactive. Also, the result in assay [8], in [10], in assay [11], in assay [12], in assay [13] and in assay [14] was inactive. The outcome in assay [15], in assay [16] and in assay [17] was inactive.

Turning to `CCCCCCOC(=O)CCCCCCCC(=O)OCCCCCC`, the call in [18] and in assay [19] was inactive.

As for `Oc1ccc(Oc2ccccc2)cc1`, the outcome in assay [18] was inactive. In assay [20], the AC50 was 8.86 µM (active).

Take `CCCC[N+]1(C)CCCC1`: the molecule was called inactive in assay [18] and in assay [19].

Usually AC50 stands for the concentration at which the activity in the assay is half-maximal.

For the origin of these results see PubChem BioAssay (EPA / NIEHS).
